# Source: PubChem BioAssay
# Only some compounds are listed: those with a hit (about 18% of all), similar ones and a draw of the others.
# IL1B secr inh: qHTS for Inhibitors of Inflammasome Signaling: IL-1-beta AlphaLISA Primary Screen. AID 743279, 2014. activity change, % at 57.5 µM. actives 4.7% (n = 360,000). THP-1 LPS/ATP IL-1B secretion, AlphaLISA, 16 h; hits give low values; in the data active = activity change below about -50%; inconclusive = mostly about -30% to -49%
#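 Secreted IL-1B measured by AlphaLISA bead assay after 16 h compound exposure of THP-1 cells; compounds (final up to 57.5 uM) added 1 h before LPS (250 ng/mL) and ATP (1.25 mM) stimulation; lower signal means less secretion.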
# LDHA inh: qHTS assay for inhibitors of human lactate dehydrogenase; L-lactate dehydrogenase A chain (Homo sapiens), P00338; purified LDHA, NADH/diaphorase-resazurin fluorescence; hits give low values; activity change, % (values are at about 110 or 230 µM); actives 0.15% (n = 480,000); in the data active = activity change below about -30%; inconclusive = mostly about -25% to -30%;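 note: plate controls were DMSO wells for no effect and wells without enzyme for full effect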
#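 Human LDH5 at 2 nM final in Tris HCl pH 7.4 with 0.06 mM NADH and 0.2 mM pyruvate, reacted 5 minutes at room temperature. Remaining NADH coupled via diaphorase/resazurin; resorufin fluorescence read at 0 and 20 minutes, normalized to enzyme-free and DMSO wells.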
# RORgamma inh: qHTS for inhibitors of ROR gamma transcriptional activity; Drosophila S2 Gal4-RORgamma UAS-luciferase reporter, 20 h; Potency, µM (highest dose often 53.6 µM), for inactives: at the top dose activity change, negative = inhibition, most hits filed as inhibitors; actives 5.4% (n = 310,000); AID 2551, 2010; note: potency is the fitted concentration of half-maximal effect; nearly all actives have a fitted effect of over 60% in size
# Target sequence (P51450 whole entry, looked up, the tested form may be a part): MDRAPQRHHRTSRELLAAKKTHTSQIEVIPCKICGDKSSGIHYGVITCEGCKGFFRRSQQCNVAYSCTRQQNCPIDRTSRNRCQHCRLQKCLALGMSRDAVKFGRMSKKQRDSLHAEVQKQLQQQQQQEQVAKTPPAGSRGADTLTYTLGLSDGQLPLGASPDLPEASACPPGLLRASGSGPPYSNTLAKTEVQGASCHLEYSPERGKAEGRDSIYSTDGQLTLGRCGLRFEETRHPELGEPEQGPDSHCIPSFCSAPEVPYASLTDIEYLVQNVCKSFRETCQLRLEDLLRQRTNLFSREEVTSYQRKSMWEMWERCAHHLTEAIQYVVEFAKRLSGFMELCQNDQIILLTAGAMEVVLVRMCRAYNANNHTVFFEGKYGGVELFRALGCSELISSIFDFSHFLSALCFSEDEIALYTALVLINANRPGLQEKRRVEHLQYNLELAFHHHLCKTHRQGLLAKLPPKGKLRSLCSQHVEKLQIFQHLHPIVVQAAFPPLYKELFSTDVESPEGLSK
#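 Drosophila S2 cells stably expressing Gal4-DBD/mouse RORγ fusion under metallothionein promoter plus UAS-luciferase; compound 1 h, then 700 uM CuSO4 induction for 20 h at ambient temperature; inhibition read as reduced luminescence.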
# TDP1 cell noCPT: qHTS for Inhibitors of human tyrosyl-DNA phosphodiesterase 1 (TDP1): qHTS in cells in absence of CPT. DT40 Tdp1-/- hTDP1 cells, no CPT, ATP luminescence, 48 h. Potency, µM (highest dose often 46.2 µM), inactives show top-dose activity change, negative = growth inhibition, actives largely listed as inhibitors. actives 15% (n = 420,000); note: potency is the fitted concentration of half-maximal effect; nearly all actives have a fitted effect of over 55% in size
#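 Compound effects on proliferation are scored in DT40 Tdp1-/-;hTDP1 cells in the absence of CPT. ATP levels (CellTiter-Glo luminescence) are recorded after a ≥48 hr, 37 °C incubation.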
# TDP1 cell CPT: qHTS for Inhibitors of human tyrosyl-DNA phosphodiesterase 1 (TDP1): qHTS in cells in presence of CPT. chicken DT40 Tdp1-/-;hTDP1 cells + 20 nM CPT, ATP luminescence, 48 h. Potency, µM (doses to about 46.2 µM), for inactives: top-dose activity change, negative = growth inhibition, usual class: inhibitors. actives 12% (n = 420,000). AID 686979, 2013; note: potency is the fitted concentration of half-maximal effect; nearly all actives have a fitted effect of over 55% in size
#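 Cell growth measured by CellTiter-Glo luminescence after a minimum 48 h, 37 C compound exposure with 20 nM CPT in Tdp1-knockout DT40 cells stably expressing hTDP1, seeded 400/well; qHTS titration format.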
# Gal4-VP16 FLuc: VP16 counterscreen qHTS for inhibitors of ROR gamma transcriptional activity; Drosophila S2 Gal4-VP16 UAS-luciferase, luminescence, 20 h; Potency, µM (doses to about 53.6 µM), without a hit: top-dose activity, negative = inhibition, most hits filed as inhibitors; actives 3.5% (n = 310,000); AID 2546, 2010;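 note: Gal4-VP16 expression switched on by copper sulfate through the metallothionein promoter; potency is the fitted concentration of half-maximal effect; nearly all actives have a fitted effect of over 50% in size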
# An asterisk follows results filed as active; ? = inconclusive; · = no result shown. Unless noted, calls come from the whole dose curve; as a rule, active = well fitted curve in the direction sought with a large enough effect; inconclusive = small, poorly fitted or top-dose-only effect, or another doubt; inactive = no such curve, though single readings can be large; an effect the other way counts as inactive or inconclusive. Unless noted, % is set by controls: 0 for no effect and ±100 for the full control effect.
SMILES,IL1B secr inh,LDHA inh,RORgamma inh,TDP1 cell noCPT,TDP1 cell CPT,Gal4-VP16 FLuc
OC(COc1ccc(F)cc1Cl)CN1CCC(Cc2ccccc2)CC1 (stereo unspecified),-61.2*,-0.2,-16.5%,20.6µM*,?,0.6%
Cc1ccc(NC(=O)C2CCN(c3cnc4ccccc4n3)CC2)cc1F,·,-0.8,·,·,·,·
Nc1nc(Nc2ccc(Cl)cc2Cl)nc(-c2cc3ccccc3o2)n1,·,-2.6,·,·,·,·
COc1ccc(C2C(C#N)=C(SCC(=O)Nc3ccc(C)cc3)NC3=C2C(=O)CC(C)(C)C3)cc1 (stereo unspecified),-56.6*,-4.6,10.3%,16.4µM*,23.1µM*,3.5%
O=S(=O)(c1cccc2nsnc12)N1CCCCCC1c1ccccc1Cl (stereo unspecified),·,6.0,·,·,·,·
COC(=O)c1cc(S(=O)(=O)Nc2ccc(Cl)cc2F)c[nH]1,·,-7.2,·,·,·,·
COc1ccc(C=NN=C2c3ccccc3-c3ccccc32)cc1OC,-21.6,0.6,·,23.1µM*,?,·
Cc1sc2nc(CN(C(=O)NCc3ccccc3)C3CCCC3)[nH]c(=O)c2c1C,?,-4.7,4.47µM*,?,?,?
CC(C)c1ccc(OCC(=O)NC2CCCC2)cc1,3.4,-3.3,36.1%,16.4%,2.0%,-6.0%
Cc1ccc(Nc2c(C(C)C)c(C)c(C#N)c3nc4ccccc4n23)cc1,·,1.6,·,14.6µM*,18.4µM*,·
CN(C)CCN(Cc1cc2cc3c(cc2[nH]c1=O)OCO3)C(=S)NCC1CCCO1 (stereo unspecified),0.8,0.9,-0.6%,-21.7%,17.8%,-6.1%
COC(=O)C1=CN(c2cccc(C(F)(F)F)c2)C=C(C(=O)OC)C1c1ccc(O)c(OC)c1,-50.9*,0.0,18.5%,?,?,9.3%
S=c1nc(C2CC2)[nH]c2ccccc12,23.6,-3.8,3.55µM*,?,?,5.62µM*
CNC(=O)c1ccc(NC(=O)C2CCN(S(=O)(=O)c3ccc(C)cc3C)CC2)cc1,·,11.8,·,·,·,·
CC(C)c1ccc(C2c3c(-c4ccccc4O)n[nH]c3C(=O)N2Cc2ccncc2)cc1 (stereo unspecified),·,-7.4,·,?,?,·
Cc1ccc(S(=O)(=O)CC(=O)N(CCCN(C)C)c2nc3ccc(C)cc3s2)cc1,-54.6*,-2.9,·,-4.4%,3.0%,·
C/C(Cl)=C/Cn1c(SCC(C)C)nc2c1c(=O)[nH]c(=O)n2C,20.5,-5.5,-6.5%,8.2µM*,?,0.8%
Cc1cccc(-c2noc(-c3ccccc3OCC(=O)Nc3ccccc3[N+](=O)[O-])n2)c1,·,-5.6,·,16.4µM*,?,·
Cn1c(=O)c2c(nc(Br)n2Cc2ccc3ccccc3c2)n(C)c1=O,-28.8,0.7,-21.8%,?,20.6µM*,?
CCOc1ccc(CN(C)S(=O)(=O)c2cnn(C)c2)cc1OC,·,6.3,·,·,·,·
CCOc1ccc(N(Cc2cc3cc(OC)ccc3[nH]c2=O)C(=O)C2CCCO2)cc1 (stereo unspecified),-11.4,-3.8,?,18.4µM*,?,-6.9%
Cc1ccc(OC(C)C(=O)NCC2(N3CCOCC3)CCCCC2)cc1C (stereo unspecified),·,4.0,·,?,?,·
O=C(Nc1cccc(C(F)(F)F)c1)c1cccnc1NCCc1ccccc1,-67.4*,-0.8,?,16.4µM*,?,?
O=C(O)CCCCCCCCC#CC#CCCc1ccccc1,·,12.5,·,·,·,·
Clc1ccccc1-c1nc(Nc2ccncc2)c2ccccc2n1,·,·,11.2µM*,?,?,-10.2%
O=C(Nc1ccc2oc(-c3ccc(Br)cc3)nc2c1)c1cc2ccccc2o1,·,0.2,·,10.3µM*,?,·
CCCOc1ccc(Nc2cc(C)nc(C)n2)cc1,·,5.2,·,?,23.1µM*,·
COc1c(Br)cc(F)cc1NC(=O)Cc1coc2cc(C)c(C)cc12,·,6.1,·,·,·,·
